From ChEMBL document CHEMBL4513216, “Probing the Open Global Health Chemical Diversity Library for Multistage-Active Starting Points for Next-Generation Antimalarials” (ACS Infect Dis, 2020) come the findings set out here.

The structures appear in SMILES notation. About 8,600 (12%) of roughly 69,000 compounds showed an effect of 50% or more. For the sample, strong results were picked, then their nearest neighbours and some compounds at random.

This assay relates to Plasmodium berghei. In words: Screen against P. berghei liver stage (PbLuc), transformed with Luciferase, at 10uM. The conditions noted are these: tested at 10 uM. The assay is classed as functional, HepG2.
Turning to `Cn1ncnc1NCc1ccc(F)cc1`, the INHIBITION stood at -42.8%.
In the case of `CN(Cc1ccco1)Cc1ccccc1CNC(=O)c1c[nH]nn1`, the INHIBITION was -1.28%.
With `CN(CCSc1nncn1C(C)(C)C)c1ccccc1`, the INHIBITION was -9.8%.
Under `COCCNC(=O)N1CCSC2(CCCCC2)C1` stands 52.6%.
Next, `COCCOc1ccccc1CNCc1c(C)nn(C)c1N(C)C`: -2.44%; `COCCC(=O)NCc1cccnc1-n1cnc2ccccc21`: 33.9%.
Next, `O=C(NCc1cncc2c1CCN(Cc1cccs1)C2)C1CC1`: 9.67%.
`CN1CCN(c2ncnc3c2CCN(S(=O)(=O)C2CC2)CC3)CC1`: the INHIBITION is listed as 29.4%.
Next, `Cc1c(C(=O)N2CCOCC2)nnn1-c1ccc2ncccc2c1`: -29.7%; `COc1cccc2c1OCCCN(c1nc(N)nc3c1CCNC3)C2`: 27.6%; `CN1CCCN(C(=O)c2cnsn2)c2cc(F)ccc21`: 7.77%.
Next, `COc1ccc(C(=O)N2CCOCC2c2ccc(C)o2)cc1` (stereo not drawn): 68%; `Cc1cnc(N)c(C(=O)C2CCN(C(=O)c3ccccc3F)CC2)c1`: 56.9%.
Next, `Cc1cc(C)n(C2CN(c3ncnc4c3CCC4)C2)n1`: 0.868%; `CCNc1cc2c(nn1)CCN(C(=O)Cc1ccc(C)s1)C2`: 37.4%.
`O=C(NCCCOc1cccnc1)c1cn(Cc2ccccc2F)nn1`: the INHIBITION came to 12.9%.
For the compound `CC(NCc1cn(CCC(N)=O)c2ccccc12)c1nncn1C` (stereo not drawn), the INHIBITION is listed as 32.7%.
In the case of `Cc1cc(Nc2ccccn2)nc(C2CCCN(CCO)C2)n1` (stereo not drawn), the INHIBITION is 17.4%.
Under `COc1cccc(C)c1C(=O)N1CCc2ncnc(NCCO)c2CC1` stands 27.6%.
As for `Cc1ccc(C(=O)N2CC[C@H](Oc3cccnc3C)[C@@H](O)CC2)s1`, the INHIBITION is recorded as 44.1%.
`CC(C)c1cc(COCCCC(=O)O)no1`: the INHIBITION was found to be 38.2%.
Under `CC(Cc1cncs1)Nc1ncnc2cccc(F)c12` (stereo not drawn) stands 66.9%; under `Cc1csc(C(C#N)C(=O)NCc2cccnc2)n1` (stereo not drawn), 26.5%.
For `Cc1cnn(C2CN(Cc3nc(-c4ccccc4C)no3)C2)c1`, the INHIBITION is 89.5%.
Next, `COCCN1CCCn2cnc(CN(C)C(C)C)c2C1`: 21.7%; `CCc1ccc(C(=O)NC2CCN(c3ccn(C)n3)C2)o1` (stereo not drawn): 62.4%; `COc1ccc(F)c(CN2CCCC(O)(CNCc3ncc[nH]3)C2=O)c1` (stereo not drawn): 33.2%.
Under `CN(C)c1nc2c(c(=O)[nH]1)CCN(C(=O)c1cccc3nccnc13)C2` stands 6.8%.
